Results: PubChem BioAssay
For some assays here: Potency and affinity values are given separately. Activity calls are given as the source filed them. Unless noted, the rule behind the calls is not given here.

Assays:
[1] = molecular target: Calcium-dependent protein kinase 1 (Plasmodium falciparum (isolate 3D7)) (UniProt P62344); assay: PfCDPK1 kinase inhibitors, biochemical, TCAMS library (AID 1159585; cut-off not given, nearly all actives have IC50 up to about 0.98 µM;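 note: inhibitors leave more ATP so luminescence rises with inhibition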); conditions: recombinant PfCDPK1, Kinase-Glo ATP depletion luminescence
[2] = molecular target: Plasmodium falciparum protein kinase 6 (PK6, PF3D7_1337100) (UniProt Q8IDW1); assay: PfPK6 kinase inhibitors, biochemical, TCAMS library (AID 1159586); conditions: recombinant PfPK6, Kinase-Glo ATP depletion luminescence
[3] = molecular target: Protein kinase 7 (PK7), Plasmodium falciparum 3D7 (PF3D7_0213400) (UniProt Q7YTF7); assay: inhibition of Plasmodium PK7 catalytic activity – biochemical, TCAMS antimalarial set, Kinase-Glo luminescence (AID 1159587); conditions: recombinant PfPK7, Kinase-Glo ATP depletion luminescence
[4] = molecular target: Calcium-dependent protein kinase 4 (Plasmodium falciparum (isolate 3D7)) (UniProt Q8IBS5); assay: PfCDPK4 kinase inhibitors, biochemical, TCAMS library (AID 1159588; cut-off not given, nearly all actives have IC50 up to about 0.91 µM); conditions: recombinant PfCDPK4, Kinase-Glo ATP depletion luminescence

Measured: outcome

Plasmodium falciparum protein kinase 6 (PK6, PF3D7_1337100), sequence (Q8IDW1 1-305): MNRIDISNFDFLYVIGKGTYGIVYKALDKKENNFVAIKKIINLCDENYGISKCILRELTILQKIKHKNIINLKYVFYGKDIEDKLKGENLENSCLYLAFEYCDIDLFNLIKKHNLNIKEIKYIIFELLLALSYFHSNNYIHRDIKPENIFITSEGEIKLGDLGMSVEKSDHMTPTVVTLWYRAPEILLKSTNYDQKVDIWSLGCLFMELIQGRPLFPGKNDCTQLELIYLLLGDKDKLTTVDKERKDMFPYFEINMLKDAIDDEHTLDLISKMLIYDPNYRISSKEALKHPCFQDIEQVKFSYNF
Calcium-dependent protein kinase 1 (Plasmodium falciparum (isolate 3D7)), sequence (P62344 whole entry, looked up): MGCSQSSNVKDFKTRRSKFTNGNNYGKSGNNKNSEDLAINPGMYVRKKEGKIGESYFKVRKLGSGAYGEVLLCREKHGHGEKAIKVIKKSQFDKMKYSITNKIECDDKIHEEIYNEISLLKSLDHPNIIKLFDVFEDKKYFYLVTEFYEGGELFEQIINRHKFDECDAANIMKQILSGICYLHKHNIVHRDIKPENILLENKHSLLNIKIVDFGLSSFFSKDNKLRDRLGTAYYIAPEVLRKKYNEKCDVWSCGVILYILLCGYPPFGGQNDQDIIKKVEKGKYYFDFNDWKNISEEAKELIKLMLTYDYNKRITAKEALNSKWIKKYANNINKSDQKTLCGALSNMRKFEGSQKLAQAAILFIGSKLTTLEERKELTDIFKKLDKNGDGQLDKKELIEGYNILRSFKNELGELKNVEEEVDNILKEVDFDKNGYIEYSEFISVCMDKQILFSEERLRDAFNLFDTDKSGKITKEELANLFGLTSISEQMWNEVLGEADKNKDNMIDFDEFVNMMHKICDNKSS
Calcium-dependent protein kinase 4 (Plasmodium falciparum (isolate 3D7)), sequence (Q8IBS5 whole entry, looked up): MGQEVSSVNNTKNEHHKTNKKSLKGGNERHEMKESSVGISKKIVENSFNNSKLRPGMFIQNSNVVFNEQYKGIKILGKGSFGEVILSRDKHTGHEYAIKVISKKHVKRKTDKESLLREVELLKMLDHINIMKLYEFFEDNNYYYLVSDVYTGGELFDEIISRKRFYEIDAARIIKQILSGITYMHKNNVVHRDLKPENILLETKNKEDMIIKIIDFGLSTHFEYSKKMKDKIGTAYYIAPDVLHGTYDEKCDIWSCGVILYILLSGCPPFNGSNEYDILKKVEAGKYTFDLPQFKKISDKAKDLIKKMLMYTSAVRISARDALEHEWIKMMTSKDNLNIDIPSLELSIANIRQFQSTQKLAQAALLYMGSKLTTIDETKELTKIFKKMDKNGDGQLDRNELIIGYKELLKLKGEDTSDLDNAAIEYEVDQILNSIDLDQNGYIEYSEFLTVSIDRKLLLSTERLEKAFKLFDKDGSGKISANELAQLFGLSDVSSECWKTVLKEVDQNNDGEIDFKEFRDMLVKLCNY
Protein kinase 7 (PK7), Plasmodium falciparum 3D7 (PF3D7_0213400), sequence (Q7YTF7 1-343): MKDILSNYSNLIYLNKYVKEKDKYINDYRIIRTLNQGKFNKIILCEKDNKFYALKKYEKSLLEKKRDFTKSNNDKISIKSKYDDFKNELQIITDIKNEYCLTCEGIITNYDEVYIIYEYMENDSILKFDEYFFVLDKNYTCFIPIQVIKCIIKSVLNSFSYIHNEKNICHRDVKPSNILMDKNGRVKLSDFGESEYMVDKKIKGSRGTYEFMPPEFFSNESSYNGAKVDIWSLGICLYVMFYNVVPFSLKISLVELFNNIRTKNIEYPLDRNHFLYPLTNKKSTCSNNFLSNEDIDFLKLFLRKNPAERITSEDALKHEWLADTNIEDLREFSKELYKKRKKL

O=[N+]([O-])c1ccc(/C=N/O)nc1
inactive: all assays above

CCC[C@H](C(=O)NCCc1cccc(OC)c1)N1C(=O)c2c(ccc(OC)c2OC)C1C(=O)Nc1c(C)cccc1C (some centres not stated)
inactive: all assays above

COc1ccc(N=[N+]([O-])c2ccccc2[N+]([O-])=Nc2ccc(OC)cc2)cc1
inactive: all assays above

CCOc1cc(/C=N/Nc2nc(C)cc(-n3nc(C)cc3C)n2)ccc1O
inactive: all assays above

CN(C)C[C@H](O)[C@H](c1ccccc1)c1ccc(Cl)cc1
inactive: all assays above

Oc1c(/C=N/n2cnnc2)sc2ccccc12
inactive: all assays above

COc1cc(/C=N/Nc2ccnc3cc(Cl)ccc23)ccc1O
inactive: all assays above

CC[C@@H]([C@H](CC(C)C)C(=O)N[C@@H](CCCCNC(=O)OCc1ccccc1)C(=O)Nc1ccccn1)N(O)C=O
inactive: all assays above
